This passage reports outcome and Potency results from PubChem BioAssay (Tox21).

Experiment [1] has as its target Peroxisome proliferator-activated receptor delta (Homo sapiens) (UniProt Q03181). The experiment in a line: qHTS assay to identify small molecule agonists of the peroxisome proliferator-activated receptor delta (PPARd) signaling pathway (AID 743212; calls by dose curve). An outline of the steps:
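Cells expressing a UAS-driven beta-lactamase reporter (PPARd-bla HEK293H) were given test compounds after a 5 h settle and kept at 37 C. Reporter activity was then measured as FRET fluorescence using LiveBLAzer B/G substrate.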

Experiment [2] can be described thus: qHTS assay to identify small molecule antagonists of the peroxisome proliferator-activated receptor delta (PPARd) signaling pathway - cell viability counter screen (AID 743213). Further: nearly all actives have a fitted effect of over 50% in size. Further: potency means the concentration at half of the fitted maximal effect. An outline of the steps:
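HEK293H cells with the PPARd UAS-bla reporter, co-treated 17 h at 37 C with compounds and L165041 (300 nM final), were lysed with CellTiter-Glo. Luminescence indicated viable cell content.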
For orientation: In qHTS, concentration-response curves come from the screen itself.

Experiment [3] concerns the target Bile acid receptor (Homo sapiens) (UniProt Q96RI1). The experiment in a line: qHTS assay to identify small molecule antagonists of the farnesoid-X-receptor (FXR) signaling pathway (AID 743217; active means well fitted inhibition curve with a large enough effect in the signal ratio in the repeat runs, not every such curve was filed as active; the % refers to the signal ratio). In a few lines: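 Antagonist mode: chenodeoxycholic acid at 50 uM final stimulates a UAS-driven beta-lactamase reporter in HEK 293T FXR-bla cells during 16 h, 37C compound exposure. Read-out is FRET substrate fluorescence after 2 h at room temperature.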

Experiment [4] is described as follows: qHTS assay to identify small molecule agonists of the farnesoid-X-receptor (FXR) signaling pathway - cell viability counter screen (AID 743218). Further: nearly all actives have a fitted effect of over 45% in size. Further: potency means the concentration at half of the fitted maximal effect. In a few lines:
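Viability counter screen in the same wells: CellTiter-Glo luminescence, 30 min room-temperature incubation, measured after the beta-lactamase read. Cells were GeneBLAzer FXR-UAS-bla HEK 293T, compound-treated 16 h at 37C.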

Experiment [5] is described as follows: qHTS assay to identify small molecule antagonists of the farnesoid-X-receptor (FXR) signaling pathway - cell viability counter screen (AID 743221; active means well fitted cell-killing curve with a large enough effect in the repeat runs, not every such curve was filed as active; further: nearly all actives have a fitted effect of over 50% in size; further: potency means the concentration at half of the fitted maximal effect). In a few lines: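 In GeneBLAzer FXR-UAS-bla HEK 293T cells stimulated with 50 uM chenodeoxycholic acid (final), compounds acted for 16 h at 37 C. Viability was assessed afterwards by CellTiter-Glo luminescence.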

The target of experiment [6] is Vitamin D3 receptor (Homo sapiens) (UniProt P11473). In words: qHTS assay to identify small molecule agonists of the vitamin D receptor (VDR) signaling pathway (AID 743222; calls by dose curve). In a few lines: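 Agonist mode, beta-lactamase reporter: fluorescence from LiveBLAzer B/G FRET substrate (2 h, room temperature) read after 16 h compound treatment at 37 C of VDR-bla cells, which were pre-incubated 4 h after seeding.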

The nature of experiment [7]: qHTS assay to identify small molecule agonists of the vitamin D receptor (VDR) signaling pathway - cell viability counter screen (AID 743224). Further: series mostly up to about 63 µM; nearly all actives have a fitted effect of over 50% in size. An outline of the steps: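 Counter screen run in the same wells as the VDR-bla reporter assay: CellTiter-Glo luminescence, 30 min at room temperature, after 16 h compound treatment at 37C of cells pre-plated for 4 h.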
Experiment [8] can be described thus: qHTS assay to identify small molecule antagonists of the vitamin D receptor (VDR) signaling pathway - cell viability counter screen (AID 743225). Further: nearly all actives have a fitted effect of over 50% in size. Further: potency means the concentration at half of the fitted maximal effect. In a few lines:
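Luminescent cell viability (CellTiter-Glo) in VDR-bla HEK 293T cells after 16 h compound exposure at 37C in the presence of 3 nM final 1-alpha,25-dihydroxy vitamin D3.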

A short description of experiment [9]: qHTS assay to identify small molecule agonists of the NFkB signaling pathway (AID 1159509; active means well fitted curve in the direction sought with a large enough effect in the signal ratio in the repeat runs, not every such curve was filed as active; the % refers to the signal ratio; further: series mostly up to about 61 µM). An outline of the steps:
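Agonist activity was read as beta-lactamase-driven FRET change (460 and 530 nm emission, 405 nm excitation) following 1.5 hr substrate loading at room temperature. Beforehand, ME-180 NFkB-bla reporter cells were treated with compounds for 5 hr at 37 C.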

The nature of experiment [10]: qHTS assay to identify small molecule agonists of the endoplasmic reticulum stress response signaling pathway - cell viability counter screen (AID 1159517; calls by dose curve). An outline of the steps: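 Cpd-treated ESRE-bla HeLa (5 hr, 37 C) → LiveBLAzer 2 hr RT → CellTiter-Glo 30 min RT → luminescence.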
The nature of experiment [11]: qHTS assay to identify small molecule antagonists of the retinoid-related orphan receptor gamma (ROR-gamma) signaling pathway - cell viability counter screen (AID 1159520). Further: nearly all actives have a fitted effect of over 50% in size. An outline of the steps:
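Tet-on ROR gamma CHO cells (1,000/well) were plated 4 hr, given compounds in DMSO for 2 hr at 37 C, then induced with 1 uM final doxycycline for 16 hr. Viability was read as ATP by CellTiter-Glo luminescence after 30 min.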

For experiment [12], the target named is Nuclear receptor ROR-gamma (Homo sapiens) (UniProt P51449). In words: qHTS assay to identify small molecule antagonists of the retinoid-related orphan receptor gamma (ROR-gamma) signaling pathway (AID 1159521; further: nearly all actives have a fitted effect of over 50% in size; further: potency means the concentration at half of the fitted maximal effect). An outline of the steps:
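CHO cells expressing RORγ under a TET-on promoter, luciferase under RORE control. Dox 1 uM final, 16 h; compounds added 2 h prior. Luminescence decrease measured.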

Experiment [13] in a line: qHTS assay to identify small molecule agonists of the AP-1 signaling pathway - cell viability counter screen (AID 1159525; calls by dose curve; further: nearly all actives have a fitted effect of over 55% in size). In a few lines: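 Each titration point was normalised to DMSO and tetra n-octyl ammonium bromide controls. The read was Cell Titer Glo luminescence after 30 min at RT, following 5 h compound exposure of ME-180 AP-1-bla cells at 37 °C.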
Experiment [14] can be described thus: qHTS assay to identify small molecule agonists of the AP-1 signaling pathway (AID 1159526; calls by dose curve).
A short description of experiment [15]: qHTS assay to identify small molecule agonists of the peroxisome proliferator-activated receptor delta (PPARd) signaling pathway - cell viability counter screen (AID 743211). Further: nearly all actives have a fitted effect of over 55% in size. Further: potency means the concentration at half of the fitted maximal effect. In a few lines:
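Luminescent ATP viability assay (CellTiter-Glo, 30 min RT) in UAS-bla HEK293H cells carrying the PPAR delta reporter construct, 3000 cells/well, after a 17 h compound treatment at 37 C.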

For experiment [16], the target named is Vitamin D3 receptor (Homo sapiens) (UniProt P11473). The experiment in a line: qHTS assay to identify small molecule antagonists of the vitamin D receptor (VDR) signaling pathway (AID 743223; active means well fitted inhibition curve with a large enough effect in the signal ratio in the repeat runs, not every such curve was filed as active; the % refers to the signal ratio). In a few lines:
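Agonist 1alpha,25-dihydroxyvitamin D3 (3 nM in well) was added with each compound to VDR-bla cells preincubated 4 h. Cells stood 16 h at 37C, then FRET substrate 2 h at room temperature; fluorescence intensity recorded.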

The target in experiment [17] is Peroxisome proliferator-activated receptor delta (Homo sapiens) (UniProt Q03181). The experiment in a line: qHTS assay to identify small molecule antagonists of the peroxisome proliferator-activated receptor delta (PPARd) signaling pathway (AID 743215; active means well fitted inhibition curve with a large enough effect in the signal ratio in the repeat runs, not every such curve was filed as active; the % refers to the signal ratio;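 further: cells stimulated with agonist L165041 at 300 nM final during compound exposure; series mostly up to about 62 µM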). An outline of the steps:
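Agonist L165041 (300 nM final) added with compound to PPARd-bla HEK293H UAS-bla reporter cells; 17 h incubation at 37 C. Read-out: LiveBLAzer FRET substrate, 2 h at room temperature, fluorescence intensity.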

Experiment [18] is described as follows: qHTS assay to identify small molecule agonists of the endoplasmic reticulum stress response signaling pathway (AID 1159516; active means well fitted activation curve with a large enough effect in the signal ratio in the repeat runs, not every such curve was filed as active; the % refers to the signal ratio). An outline of the steps: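 Ratiometric FRET readout (405 nm excitation; 460 and 530 nm emission) of a beta-lactamase gene driven by the ER stress response element, after 2 hr substrate loading. HeLa ESRE-bla cells were seeded overnight and treated with compounds for only 5 hr at 37 C.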

For experiment [19], the target named is Bile acid receptor (Homo sapiens) (UniProt Q96RI1). In words: qHTS assay to identify small molecule agonists of the farnesoid-X-receptor (FXR) signaling pathway (AID 743220; active means well fitted activation curve with a large enough effect in the signal ratio in the repeat runs, not every such curve was filed as active; the % refers to the signal ratio). An outline of the steps: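 FXR-UAS-bla HEK 293T cells carrying a UAS-driven beta-lactamase reporter were plated for 5 h at 37C/5% CO2, then exposed to DMSO-dissolved Tox21 10K compounds for 16 h at 37C. A LiveBLAzer B/G FRET substrate was loaded for 2 h at room temperature before fluorescence reading.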

A short description of experiment [20]: qHTS assay to identify small molecule agonists of the NFkB signaling pathway - cell viability counter screen (AID 1159515; calls by dose curve; further: series mostly up to about 61 µM; nearly all actives have a fitted effect of over 55% in size). In a few lines:
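Read by CellTiter-Glo luminescence (30 min, room temperature) in the wells also used for the beta-lactamase FRET read. ME-180 NFkB-bla cells at 2,000 per well were plated overnight, then exposed to compound for 5 hr at 37 C.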

Inconclusive results are not listed. Unmarked numbers belong to inactive results. The source made the active and inactive calls. Unless noted, the call rests on the fitted dose curve; in most records, active means well fitted curve in the direction sought with a large enough effect in the repeat runs; inconclusive means weak or mixed curves; inactive means no such curve, though single readings can be large; an effect the other way counts as inactive or inconclusive.

Peroxisome proliferator-activated receptor delta (Homo sapiens), sequence (Q03181 whole entry, looked up): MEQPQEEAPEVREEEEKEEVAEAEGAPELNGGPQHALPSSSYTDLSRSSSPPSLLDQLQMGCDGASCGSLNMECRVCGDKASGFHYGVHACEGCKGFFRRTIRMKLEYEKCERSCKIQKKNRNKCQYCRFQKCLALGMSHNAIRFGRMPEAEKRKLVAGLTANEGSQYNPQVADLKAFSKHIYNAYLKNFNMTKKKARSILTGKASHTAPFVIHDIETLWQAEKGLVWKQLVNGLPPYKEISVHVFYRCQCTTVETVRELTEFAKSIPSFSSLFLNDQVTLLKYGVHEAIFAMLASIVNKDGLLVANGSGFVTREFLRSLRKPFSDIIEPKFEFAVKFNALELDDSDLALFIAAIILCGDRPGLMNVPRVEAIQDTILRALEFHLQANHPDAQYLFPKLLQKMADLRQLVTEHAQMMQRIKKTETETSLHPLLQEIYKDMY
Vitamin D3 receptor (Homo sapiens), sequence (P11473 whole entry, looked up): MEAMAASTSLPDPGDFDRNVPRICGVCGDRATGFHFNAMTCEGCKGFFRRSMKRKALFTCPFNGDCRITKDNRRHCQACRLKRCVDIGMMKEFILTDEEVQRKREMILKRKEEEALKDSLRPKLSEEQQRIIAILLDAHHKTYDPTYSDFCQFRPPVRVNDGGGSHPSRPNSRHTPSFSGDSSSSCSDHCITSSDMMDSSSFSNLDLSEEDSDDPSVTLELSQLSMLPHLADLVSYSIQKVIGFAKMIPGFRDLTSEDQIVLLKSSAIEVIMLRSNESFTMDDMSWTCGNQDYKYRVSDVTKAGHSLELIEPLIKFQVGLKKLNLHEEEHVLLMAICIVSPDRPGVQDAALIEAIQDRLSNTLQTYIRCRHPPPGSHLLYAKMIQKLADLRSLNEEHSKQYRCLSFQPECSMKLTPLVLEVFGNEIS
Bile acid receptor (Homo sapiens), sequence (Q96RI1 whole entry, looked up): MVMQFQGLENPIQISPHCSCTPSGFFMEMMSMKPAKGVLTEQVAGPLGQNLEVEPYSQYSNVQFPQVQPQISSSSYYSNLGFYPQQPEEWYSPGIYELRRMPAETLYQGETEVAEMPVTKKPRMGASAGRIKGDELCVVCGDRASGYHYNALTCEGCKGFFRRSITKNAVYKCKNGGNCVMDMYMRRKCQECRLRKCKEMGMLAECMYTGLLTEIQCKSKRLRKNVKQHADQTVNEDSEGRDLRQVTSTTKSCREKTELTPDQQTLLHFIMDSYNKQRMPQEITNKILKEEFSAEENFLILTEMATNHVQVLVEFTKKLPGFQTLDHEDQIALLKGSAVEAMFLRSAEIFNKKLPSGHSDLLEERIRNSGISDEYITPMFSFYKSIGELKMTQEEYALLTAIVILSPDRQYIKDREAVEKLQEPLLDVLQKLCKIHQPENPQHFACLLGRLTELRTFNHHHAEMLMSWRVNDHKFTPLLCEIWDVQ

On to `CCCCC(CC)COS(=O)(=O)O` (stereo not drawn), for which the compound was called inactive in experiment [1], in experiment [3], in [6], in experiment [9] and in [14]. The Potency entry in experiment [2], in experiment [4], in experiment [5], in experiment [7], in experiment [8] and in experiment [10] was “inactive” in each case. Moreover, the Potency result in [11], in experiment [12] and in [13] was “inactive” each time.

For the compound `CCCCCCOC(=O)CCCCC`, the Potency result in [15], in experiment [2], in experiment [4], in [5], in [7] and in experiment [10] was “inactive” each time. In addition, the Potency entry in experiment [11] and in [13] was “inactive” throughout. The compound was classed as inactive in experiment [6], in experiment [16], in experiment [9] and in experiment [14].

With `CC(=O)OCC(=O)[C@@]1(OC(C)=O)[C@@H](C)C[C@H]2[C@@H]3C[C@H](F)C4=CC(=O)C=C[C@]4(C)[C@@]3(F)[C@@H](O)C[C@@]21C`, the Potency result in experiment [15], in experiment [2], in [17], in experiment [4], in experiment [5] and in experiment [7] was “inactive” in each case. The Potency result in experiment [8], in experiment [18], in [11], in [12] and in experiment [13] was “inactive” in each case. The compound was called inactive in experiment [16], in [9] and in [14].

Take `CN1CCCN(C(c2ccccc2)c2ccc(Cl)cc2)CC1` (stereo not drawn): the Potency in [15] is 21.1 µM (active); in [2] it was 26.6 µM (active); in [4], 29.8 µM (active); in experiment [5] it was 26.6 µM (active); in experiment [8] it was 21.3 µM (active); in [12], 26.6 µM (active). Besides, the Potency entry in experiment [19], in experiment [18], in [11] and in experiment [13] was “inactive” each time. In addition, the result in experiment [9] was inactive.

As for `CCOC(=O)c1c(N)sc2c1CCN(Cc1ccccc1)C2`, the Potency result in experiment [2], in experiment [4], in experiment [5], in experiment [7], in [20] and in experiment [10] was “inactive” each time. Further, the Potency result in [11] and in experiment [13] was “inactive” each time. Besides, the call in experiment [16], in [9] and in [14] was inactive.

Turning to `SCCc1cnccn1`, the Potency result in experiment [2], in experiment [4], in experiment [5], in experiment [7], in experiment [8] and in experiment [20] was “inactive” each time. Further, the Potency result in experiment [10], in experiment [11] and in experiment [13] was “inactive” throughout. Besides, the compound was classed as inactive in experiment [9] and in experiment [14].

In the case of `CCCc1nc2c(C)cc(-c3nc4ccccc4n3C)cc2n1Cc1ccc(-c2ccccc2C(=O)O)cc1`, the Potency entry in [15], in [2], in [17], in experiment [4], in experiment [5] and in experiment [7] was “inactive” throughout. Moreover, the Potency result in experiment [8], in experiment [10], in experiment [11], in [12] and in experiment [13] was “inactive” throughout. Moreover, the compound was called inactive in experiment [1], in experiment [16], in experiment [9] and in experiment [14].

Take `O=P(O)(O)Oc1ccccc1`: the Potency result in [2], in experiment [4], in [19], in [5], in experiment [7] and in [8] was “inactive” each time. Also, the Potency result in experiment [18], in experiment [11], in experiment [12] and in experiment [13] was “inactive” each time. For the same compound, the result in experiment [3], in experiment [6], in experiment [16], in experiment [9] and in experiment [14] was inactive.

As to `COc1ccc(C(=O)NCc2ccc(OCCN(C)C)cc2)cc1OC`, the Potency result in experiment [15], in [2], in [17], in experiment [4], in [5] and in [7] was “inactive” throughout. Besides, the Potency entry in experiment [8], in [20], in [18], in [11], in experiment [12] and in [13] was “inactive” in each case. Also, the call in [1], in experiment [6], in [16] and in experiment [14] was inactive.

`CC(=O)OCC(C)C`: the Potency result in [15], in experiment [2], in [4], in [5], in [7] and in [8] was “inactive” each time. The Potency entry in [20], in experiment [10], in experiment [11] and in experiment [13] was “inactive” each time. Besides, the outcome in experiment [6], in [16], in experiment [9] and in experiment [14] was inactive.
